# High-throughput results (PubChem BioAssay)
# BAZ2B inh = blocks human BAZ2B; Q9UIF8; AlphaScreen BAZ2B-H3K14Ac peptide displacement; Potency, µM (top dose mostly 114 µM), for inactives: at the top dose activity change, negative = inhibition, hits mostly inhibitors; 4.4% of 360,000 active; AID 504333; also: % is scaled to controls: 0 for no effect and ±100 for the full control effect; nearly all actives have a fitted effect of over 60% in size
#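 Complex of BAZ2B and biotin-H3K14Ac (50 nM apiece) forms over 30 min at RT, then faces library compounds up to 110 uM for another 30 min; AlphaScreen beads added, 20 min dark incubation, luminescence read.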
# Sfp PPTase inh = Sfp phosphopantetheinyl transferase inhibition; Biochemical Sfp PPTase activity, qHTS; 3.5% of 310,000 active; AID 1490; Potency, µM, for inactives: largest response in the series, negative = inhibition, actives largely listed as inhibitors;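 also: the enzyme is Sfp with the accession as filed and its product quenches rhodamine fluorescence; 0% = enzyme reaction without inhibitor and -100% = no enzyme wells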
#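 Compounds were incubated with enzyme (final 15 nM) for 15 min at room temperature before substrate addition started the reaction. Fluorescence at 525 nm excitation, 598 nm emission was recorded immediately and after 30 minutes.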
# JMJD2A Tudor inh = JMJD2A Tudor domain (human) inhibition; O75164; AlphaScreen JMJD2A-Tudor / H3K4me3 peptide binding; Potency, µM (highest dose often 114 µM), inactives show top-dose activity change, negative = inhibition, actives largely listed as inhibitors; 4.4% of 390,000 active; also: % is scaled to controls: 0 for no effect and ±100 for the full control effect; nearly all actives have a fitted effect of over 50% in size
# G9a block = inhibitors of human histone lysine methyltransferase G9a; Q96KQ7; G9a H3K9 monomethylation, AlphaScreen, 2 h; Potency, µM (series often up to 102 µM), inactives show at the highest dose activity, negative = inhibition, most hits filed as inhibitors; 8.8% of 350,000 active; AID 504332; also: % is scaled to controls: 0 for no effect and ±100 for the full control effect; nearly all actives have a fitted effect of over 75% in size
#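 AlphaScreen read-out: biotin-H3K9 peptide (500 nM) methylation by 20 nM enzyme with 20 uM SAM, 2 h at room temperature after 15 min compound preincubation; anti-monomethyl H3K9 antibody plus donor/acceptor beads, 10 min dark.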
# PLK1 PBD block = inhibitors of human PLK1 polo-box domain binding | AID 720504 | Potency, µM, without a hit: max response, negative = inhibition, most hits filed as inhibitors | 2.8% of 360,000 active | Plk1 PBD binding of FITC phosphopeptide, fluorescence polarization; also: series mostly up to about 57 µM; % is scaled to controls: 0 for no effect and ±100 for the full control effect; nearly all actives have a fitted effect of over 65% in size
# Target sequence (P53350 whole entry, looked up, the tested form may be a part): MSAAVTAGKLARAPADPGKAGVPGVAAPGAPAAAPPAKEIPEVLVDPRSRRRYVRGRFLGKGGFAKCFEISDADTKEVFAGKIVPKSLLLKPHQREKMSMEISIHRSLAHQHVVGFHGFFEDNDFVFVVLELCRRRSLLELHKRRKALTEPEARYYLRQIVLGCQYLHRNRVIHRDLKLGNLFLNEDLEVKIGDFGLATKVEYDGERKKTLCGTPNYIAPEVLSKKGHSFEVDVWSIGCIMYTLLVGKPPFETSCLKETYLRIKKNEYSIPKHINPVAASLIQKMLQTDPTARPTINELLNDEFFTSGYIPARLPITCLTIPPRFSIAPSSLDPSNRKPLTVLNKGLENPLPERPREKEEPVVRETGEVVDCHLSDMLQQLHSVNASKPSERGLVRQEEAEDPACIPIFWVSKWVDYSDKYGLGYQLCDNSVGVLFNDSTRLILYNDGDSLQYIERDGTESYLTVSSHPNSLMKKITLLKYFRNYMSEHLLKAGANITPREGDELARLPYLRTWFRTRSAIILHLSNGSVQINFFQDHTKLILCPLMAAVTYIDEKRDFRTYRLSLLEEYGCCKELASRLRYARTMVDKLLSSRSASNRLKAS
# HP1b binding inh = HP1-beta chromodomain-methylated histone interaction inhibition; P83916; AID 540317; Potency, µM (series often up to 114 µM), without a hit: top-dose activity change, negative = inhibition, hits mostly inhibitors; AlphaScreen HP1-beta / biotin-H3K9me3 peptide binding; 0.56% of 390,000 active; also: nearly all actives have a fitted effect of over 70% in size
#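 HP1-beta protein (50 nM final) preincubated 30 min at room temperature with biotinylated H3(1-18)K9me3 peptide (50 nM) in PBS pH 7.4, 0.01% Tween-20, then compound added for 30 min. AlphaScreen streptavidin donor/nickel chelate acceptor beads (10 ug/mL final), 30 min dark, luminescence read.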
# * = called active by the depositor; u = inconclusive; x = no result given; [ ] = dose if it differs, or a comment. Hits are enriched below; roughly 12% of the tested compounds scored in any of these assays. Calls follow the shape of the dose curve; as a rule, active = well fitted curve in the direction sought with a large enough effect; inconclusive = small, poorly fitted or top-dose-only effect, or another doubt; inactive = no such curve, though single readings can be large; an effect the other way counts as inactive or inconclusive. Potency is read from the fitted curve at half-maximal effect.
SMILES,BAZ2B inh,Sfp PPTase inh,JMJD2A Tudor inh,G9a block,PLK1 PBD block,HP1b binding inh
CN(C)c1ccc(NC(=S)Nc2ccc3c(c2)c(=O)n(C)n3-c2ccc(C(C)(C)C)cc2)cc1,x,x,x,x,27µM*,x
C(=Nc1ccccc1)c1ccc[nH]1,x,x,-16%,x,-3%,12%
CC(C)CN(C(=O)CC1OC(=O)c2ccccc21)c1c(N)n(Cc2ccccc2)c(=O)[nH]c1=O (centres undefined),10%,x,-1%,56µM*,-4%,39%
O=C(O)CSc1cc(C(=O)c2ccccc2O)cn2c(=O)c3c4c(sc3nc12)CCCC4,22µM*,u,35µM*,u,u,71µM*
CCN1C(=O)[C@H]2[C@@H](c3ccc(-c4ccccc4)c(OC)c3)N[C@@](CC(C)C)(C(=O)OC)[C@H]2C1=O,x,x,-24%,x,-17%,34%
Cc1cccc(NC(=O)CSc2nc3c(oc4ccccc43)c(=O)n2C(C)C)c1,0%,x,-4%,8%[59 µM],x,18%
CCN1C(=O)/C(=C/c2ccc(C)s2)SC1=Nc1ccc(OC)cc1,u,-13%,u,u,-3%,-21%
CCOC(=O)C1CCN(CC(C)(C)NS(=O)(=O)c2ccccc2)CC1,-27%,2%,1.8µM*,u,5%,79µM*
CCOC(=O)C1CCCN(Cc2cc(OC)c(O)c(OC)c2)C1 (centres undefined),u,-4%,2.2µM*,u,-8%,-54%
CC(=O)Nc1cccc2cccnc12,x,x,-15%,x,x,19%
CCN(CC)S(=O)(=O)c1ccc2c(c1)N(CC(=O)N1CCN(c3ccccc3F)CC1)C(=O)CO2,-34%,x,-14%,-12%[59 µM],x,9%
Fc1ccc(-c2nnc(SCc3ncc(-c4ccccc4)o3)n2CC2CCCO2)cc1 (centres undefined),9%,1%,-22%,u,-15%,61%
O=C(O)CCc1ccc(-c2ccccc2)n1NC(=O)c1sc2ccccc2c1Cl,u,-3%,4%[57.1 µM],50µM*,-15%,-21%
COc1ccc(CC(=O)OCC(=O)NCc2ccco2)cc1OC,8%,x,-6%,50µM*,-2%,37%
O=C(c1cc(=O)[nH]c2ccccc12)N1CCN(c2cccc(C(F)(F)F)c2)CC1,-19%,-5%,u,2%,19µM*,u
C/C(=N\NC(=O)Cc1ccc(Cl)cc1)c1cccc(NC(=O)c2cccnc2)c1,-36%,6%,-22%,9%,-9%,27%
Cc1cccc(-n2cnc3cc([N+](=O)[O-])ccc32)c1,u,-27%,-21%,11µM*,17µM*,-24%
CN1CCN(c2cc3c(c4c2[nH]c2ccccc24)C(=O)CC(C)(C)C3)CC1,-32%,u,u,56µM*,-8%,20%
O=C(Nc1cccc([N+](=O)[O-])c1)c1cc2ccccc2cc1O,50µM*,0%,-7%[11.4 µM],u,u,36%
Cc1cc(C(=O)CCl)c(C)n1Cc1ccco1,u,-24%,u,-43%,u,u
c1coc(CNc2nc(-c3cccs3)cs2)c1,45µM*,-7%,u,20µM*,-23%,-32%
CN(C)S(=O)(=O)Nc1cc(Cl)cc(Cl)c1,-10%,10%,40µM*,-12%[59 µM],30µM*,-2%
COc1ccc(-n2c3c(cc(-c4nc(-c5ccc(C)cc5)cs4)c2=O)C(=O)CC(C)(C)C3)cc1,7%,x,3%,2%[59 µM],x,76%
Cc1ccc(N2CC(C(=O)OCC(=O)Nc3ccccc3C)CC2=O)cc1 (centres undefined),6%,x,6%,34%[12.7 µM],4%,49%
O=C(NCc1ccc2[nH]c3c(c2c1)CCCC3)c1ccc(S(=O)(=O)N2CCOCC2)cc1,u,2%,-35%,40µM*,-10%,-7%
SMILES,BAZ2B inh,Sfp PPTase inh,JMJD2A Tudor inh,G9a block,PLK1 PBD block,HP1b binding inh
O=C(O)CN1C(=O)/C(=C\c2cccc(OCc3ccc(F)cc3)c2)SC1=S,u,-14%,u,45µM*,27µM*,-9%
C(C#CCCCCCCCCC[n+]1ccccc1)#CCCCCCCCCC[n+]1ccccc1,-7%,50µM*,-8%,-19%,-24%,-21%
COc1cccc(N2CCN(C(=O)c3cc4cc(Cl)ccc4[nH]3)CC2)c1,-37%,7%,u,71µM*,-5%,-3%
CCc1cc(-c2n[nH]c(C)c2-c2ccccc2Cl)c(O)cc1OC,u,12%,u,40µM*,-8%,7%
CSCCC(NC(=O)c1ccccc1Br)C(=O)NNC(=O)c1ccncc1 (centres undefined),5%,x,-3%,39%[12.7 µM],-8%,47%
CCCCN(C(=O)c1cc2c(s1)CCC2)c1c(N)n(CCC)c(=O)[nH]c1=O,u,x,u,45µM*,-19%,u
CC(C)c1ccc(N(CC(=O)NCc2ccco2)C(=O)CCC(=O)Nc2ccccn2)cc1,-2%,12%,-3%,25µM*,0%,31%
NC(=O)C1CCN(C2=C(NS(=O)(=O)c3ccccc3)C(=O)c3ccccc3C2=O)CC1,40µM*,3%,u,x,-18%,u
COC(=O)CSc1nnc(-c2ccc3c(c2)OCO3)n1C,5%[57.1 µM],14%,-11%,12%,-9%,9%
COc1ccccc1C(=O)Nc1cccc(NC(=O)c2ccccc2C)c1,-7%,7%,u,36%[59 µM],21µM*,20%
Cc1ccc(C(=O)Nc2nc3c(s2)CCCC3)o1,-35%,-10%,-33%,56µM*,-10%,12%
O=C(O)CCCCCCCCc1cn(CCc2c[nH]c3ccccc23)nn1,-38%,-16%,-28%,28µM*,-11%,14%
CCn1c(-c2c(Cl)c(C)nn2C)n[nH]c1=S,-5%,-13%,20µM*,11µM*,-6%,-2%
O=c1[nH]cccc1-c1nc2cc(Cl)ccc2n1Cc1ccccc1,-13%,13%,-18%,71µM*,-5%,35%
O=c1oc2ccccc2c2c1C1O[C@](c3ccsc3)(Cc3ccccc31)O2,8.9µM*,-12%,x,x,x,x
CN(CC(=O)Nc1ccc(N2CCOCC2)cc1)C(=O)CCc1cc(C(C)(C)C)c(O)c(C(C)(C)C)c1,50µM*,x,u,0%[0.501 µM],-2%,-17%
CCOC(=O)N1CCN(C(=O)c2ccc3c(c2)N(Cc2ccccc2)CCS3)CC1,u,2%,-32%,u,1%,21%
CCOc1ccccc1/C=N/Nc1ccnc(=O)[nH]1,7%,-26%,-8%,42%[2.33 µM],-3%,60%
CC(C)NC(=O)N1CC2(CCN(C(=O)c3cccn3C)CC2)C1,x,8%,x,14%[12.7 µM],x,x
O=C(Oc1ccc(C(=S)N2CCCCC2)cc1)c1ccccc1F,-17%,-4%,-12%,x,-9%,26%
